# The campaign covered roughly 5,500 compounds. About 2,000 (36%) were called active. Roughly 18% stayed inconclusive and do not appear here. The list shows a part of the results. Unmarked numbers belong to inactive results. Cut-off read from the data, not from the text of the source: active = normalized growth mostly below about 0.91 (no sharp cut-off); inconclusive = no clear call, values can overlap the other calls; inactive = mostly above about 0.92.
# Test: chemical genetic growth profiling, strain panel (AID 1159580);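 note: tested at 20 µM; growth read once vehicle control cultures reached saturation at 30 °C; 1 = growth at the plate median or of vehicle wells; lower values mean less growth of the strain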
# Details: S. cerevisiae deletion strains, growth OD
smiles,measurement,setting,value
COc1ccc2nc3ccccc3c(N)c2c1,normalized growth,"locus YAR019C, strain CDC15, active compounds read low",0.6 (active)
same,normalized growth,"locus YBL105C, strain PKC1, active compounds read low",0.592 (active)
same,normalized growth,"locus YBR135W, strain CKS1, active compounds read low",0.722 (active)
same,normalized growth,"locus YBR136W, strain MEC1, active compounds read low",0.657 (active)
same,normalized growth,"locus YBR160W, strain CDC28, active compounds read low",0.661 (active)
same,normalized growth,"locus YDL017W, strain CDC7, active compounds read low",0.636 (active)
same,normalized growth,"locus YDL028C, strain MPS1, active compounds read low",0.679 (active)
same,normalized growth,"locus YDL108W, strain KIN28, active compounds read low",0.737 (active)
same,normalized growth,"locus YDL214C, strain PRR2, active compounds read low",0.203 (active)
same,normalized growth,"locus YDR052C, strain DBF4, active compounds read low",0.701 (active)
same,normalized growth,"locus YDR054C, strain cdc34, active compounds read low",0.625 (active)
same,normalized growth,"locus YDR477W, strain SNF1, active compounds read low",0.198 (active)
same,normalized growth,"locus YER123W, strain YCK3, active compounds read low",0.195 (active)
same,normalized growth,"locus YER133W, strain GLC7, active compounds read low",0.215 (active)
same,normalized growth,"locus YFL029C, strain CAK1, active compounds read low",0.579 (active)
same,normalized growth,"locus YFR003C, strain YPI1, active compounds read low",0.652 (active)
same,normalized growth,"locus YFR019W, strain FAB1, active compounds read low",0.208 (active)
same,normalized growth,"locus YGR040W, strain KSS1, active compounds read low",0.21 (active)
same,normalized growth,"locus YGR052W, strain FMP48, active compounds read low",0.235 (active)
same,normalized growth,"locus YGR092W, strain DBF2, active compounds read low",0.227 (active)
same,normalized growth,"locus YHR030C, strain SLT2, active compounds read low",0.188 (active)
same,normalized growth,"locus YHR079C, strain IRE1, active compounds read low",0.206 (active)
same,normalized growth,"locus YHR082C, strain KSP1, active compounds read low",0.27 (active)
same,normalized growth,"locus YHR205W, strain SCH9, active compounds read low",0.151 (active)
same,normalized growth,"locus YIL147C, strain SLN1, active compounds read low",0.63 (active)
same,normalized growth,"locus YJL095W, strain BCK1, active compounds read low",0.227 (active)
same,normalized growth,"locus YJL157C, strain FAR1, active compounds read low",0.176 (active)
same,normalized growth,"locus YJR016C, strain ILV3, active compounds read low",0.699 (active)
same,normalized growth,"locus YJR066W, strain TOR1 (second series), active compounds read low",0.246 (active)
same,normalized growth,"locus YJR066W, strain TOR1, active compounds read low",0.233 (active)
same,normalized growth,"locus YKL048C, strain ELM1, active compounds read low",0.264 (active)
same,normalized growth,"locus YKL067W, strain YNK1, active compounds read low",0.19 (active)
same,normalized growth,"locus YKL101W, strain HSL1, active compounds read low",0.193 (active)
same,normalized growth,"locus YKL193C, strain SDS22, active compounds read low",0.659 (active)
same,normalized growth,"locus YKL203C, strain TOR2, active compounds read low",0.204 (active)
same,normalized growth,"locus YLR113W, strain HOG1, active compounds read low",0.257 (active)
same,normalized growth,"locus YLR133W, strain CKI1, active compounds read low",0.199 (active)
same,normalized growth,"locus YLR403W, strain SFP1, active compounds read low",0.11 (active)
same,normalized growth,"locus YML070W, strain DAK1, active compounds read low",0.207 (active)
same,normalized growth,"locus YMR001C, strain CDC5, active compounds read low",0.667 (active)
same,normalized growth,"locus YMR205C, strain PFK2 (second series), active compounds read low",0.258 (active)
same,normalized growth,"locus YMR277W, strain FCP1, active compounds read low",0.648 (active)
same,normalized growth,"locus YNL006W, strain LST8, active compounds read low",0.611 (active)
same,normalized growth,"locus YNL020C, strain ARK1, active compounds read low",0.196 (active)
same,normalized growth,"locus YNL161W, strain CBK1, active compounds read low",0.525 (active)
same,normalized growth,"locus YNL183C, strain NPR1, active compounds read low",0.283 (active)
same,normalized growth,"locus YNL207W, strain RIO2, active compounds read low",0.645 (active)
same,normalized growth,"locus YNL222W, strain SSU72, active compounds read low",0.638 (active)
same,normalized growth,"locus YNL307C, strain MCK1 (second series), active compounds read low",0.202 (active)
same,normalized growth,"locus YOL078W, strain AVO1, active compounds read low",0.689 (active)
same,normalized growth,"locus YOL136C, strain PFK27, active compounds read low",0.205 (active)
same,normalized growth,"locus YOR061W, strain CKA2, active compounds read low",0.186 (active)
same,normalized growth,"locus YOR119C, strain RIO1, active compounds read low",0.221 (active)
same,normalized growth,"locus YOR231W, strain MKK1, active compounds read low",0.225 (active)
same,normalized growth,"locus YOR329C, strain SCD5, active compounds read low",0.607 (active)
same,normalized growth,"locus YPL031C, strain PHO85, active compounds read low",0.214 (active)
same,normalized growth,"locus YPL153C, strain RAD53, active compounds read low",0.216 (active)
same,normalized growth,"locus YPL204W, strain HRR25, active compounds read low",0.198 (active)
same,normalized growth,"locus YPL209C, strain IPL1, active compounds read low",0.624 (active)
same,normalized growth,"locus YPL256C, strain CLN2, active compounds read low",0.252 (active)
same,normalized growth,"locus YPR025C, strain CCL1, active compounds read low",0.637 (active)
same,normalized growth,"locus YPR106W, strain ISR1, active compounds read low",0.679 (active)
same,normalized growth,"locus YPR111W, strain DBF20, active compounds read low",1
same,normalized growth,"strain NNK1, active compounds read low",0.537 (active)
same,normalized growth,"strain TSCII, active compounds read low",0.58 (active)
